According to PubChem BioAssay (NCI):
Values joined by “and” are separate entries in the source; they are usually repeats but may differ in a detail not shown here. Identical values can stand only once. About 79,000 compounds went through this panel and 15% of them were active in at least one assay; those are over-represented in the sample as a whole. A structure can be active in one record and inactive in another. Active and inactive are the calls of the source. Rule as the data show it: active = growth inhibition above about 70%; inactive = the rest.

Key:
[1] = NCI Yeast Anticancer Drug Screen. Data for the rad50 strain (AID 155);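 also: 0% = growth of vehicle-only cultures of the same strain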; settings: S. cerevisiae rad50 strain growth inhibition, stronger effect = higher value
In short: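 Compounds were tested on a yeast strain with an engineered DNA damage repair alteration; the reported value is growth inhibition normalised to vehicle treatment.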

[2] = NCI Yeast Anticancer Drug Screen. Data for the mec2-1 strain (AID 157); settings: S. cerevisiae mec2-1 strain, stronger effect = higher value
In short: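 Readout is yeast growth inhibition, normalised to vehicle-treated controls, in the mec2-1 strain exposed to compound.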

[3] = NCI Yeast Anticancer Drug Screen. Data for the sgs1 mgt1 strain (AID 161);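 also: 0% = growth of cultures given vehicle only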; settings: S. cerevisiae sgs1 mgt1 strain, stronger effect = higher value
In short: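 Growth of a repair-deficient yeast mutant was monitored after compound treatment and expressed as inhibition relative to vehicle-treated cultures.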

[4] = NCI Yeast Anticancer Drug Screen. Data for the cln2 rad14 strain (AID 165);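 also: 0% = growth equal to vehicle treated cultures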; settings: S. cerevisiae cln2 rad14 strain, stronger effect = higher value
In short: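 Relative to vehicle controls, growth inhibition of compound-treated cln2 rad14 yeast was recorded.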

[5] = NCI Yeast Anticancer Drug Screen. Data for the wt2 strain (AID 169);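 also: 0% = growth of vehicle-treated yeast cultures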; settings: S. cerevisiae wt2 strain growth inhibition, stronger effect = higher value
In short: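 Values express reduction in yeast growth under compound treatment, referenced to vehicle-treated cells.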

[6] = NCI Yeast Anticancer Drug Screen. Data for the mlh1 rad18 strain (AID 175); settings: S. cerevisiae mlh1 rad18 strain growth inhibition, stronger effect = higher value
In short: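 Test agents were incubated with a yeast strain of defined genotype (DNA damage repair defect). Inhibition of growth was derived by comparison with vehicle-exposed cultures.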

[7] = NCI Yeast Anticancer Drug Screen. Data for the bub3 strain (AID 167); settings: S. cerevisiae bub3 mutant strain, stronger effect = higher value
In short: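 Growth of a checkpoint-deficient yeast mutant is measured after compound exposure. Values represent inhibition relative to vehicle.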

[8] = at 5.0 µM (retest, dose inferred, filed as 0.5)
[9] = at 50.0 µM (retest, dose inferred, filed as 5.0)

COc1ccc(CC(=O)c2ccc(O)cc2O)cc1
growth inhibition [1, 8]: 30% (inactive) | growth inhibition [1, 9]: 90% (active) | growth inhibition ([1]; at 50.0 µM): 49.5% (inactive) | growth inhibition [2, 8]: 38% (inactive) | growth inhibition [2, 9]: 80% (active) | growth inhibition ([2]; at 50.0 µM): 42.3% (inactive) | growth inhibition [3, 8]: -22% (inactive) | growth inhibition [3, 9]: 73% (active) | growth inhibition ([3]; at 50.0 µM): 54.8% (inactive) | growth inhibition [4, 8]: 64% (inactive) | growth inhibition [4, 9]: 76% (active) | growth inhibition ([4]; at 50.0 µM): 52.2% (inactive) | growth inhibition ([5]; at 1.2 µM): -4% (inactive) | growth inhibition ([5]; at 3.7 µM): -4% (inactive) | growth inhibition ([5]; at 11.0 µM): -13% (inactive) | growth inhibition ([5]; at 33.0 µM): 14% (inactive) | growth inhibition ([5]; at 100.0 µM): 91% (active) | growth inhibition [6, 8]: 19% (inactive) | growth inhibition [6, 9]: 97% (active) | growth inhibition ([6]; at 50.0 µM): 53.1% (inactive)

CCOC(=O)Nc1c(C)cc(C)c(Br)c1C
growth inhibition [1, 8]: -3% (inactive) | growth inhibition [1, 9]: -3% (inactive) | growth inhibition ([1]; at 50.0 µM): 97.2% (active) | growth inhibition [2, 8]: -12% (inactive) | growth inhibition [2, 9]: 6% (inactive) | growth inhibition ([2]; at 50.0 µM): 98.7% (active) | growth inhibition [3, 8]: 1% (inactive) | growth inhibition [3, 9]: 12% (inactive) | growth inhibition ([3]; at 50.0 µM): 94.9% (active) | growth inhibition [4, 8]: 0% (inactive) | growth inhibition [4, 9]: -20% (inactive) | growth inhibition ([4]; at 50.0 µM): 98.9% (active) | growth inhibition [7, 8]: -5% (inactive) | growth inhibition [7, 9]: -8% (inactive) | growth inhibition ([7]; at 50.0 µM): 98.6% (active) | growth inhibition [6, 8]: 9% (inactive) | growth inhibition [6, 9]: 22% (inactive) | growth inhibition ([6]; at 50.0 µM): 99.2% (active)

O=[N+]([O-])c1ccc(N/N=C(/C=N/Nc2ccc([N+](=O)[O-])cc2)C(O)C(O)C(O)CO)cc1 (stereo not given)
growth inhibition [1, 8]: 44% (inactive) and 67% (inactive) | growth inhibition [1, 9]: 97% (active) and 96% (active) | growth inhibition ([1]; at 50.0 µM): 97.7% (active) and 97.2% (active) | growth inhibition [2, 8]: 48% (inactive) and 55% (inactive) | growth inhibition [2, 9]: 99% (active) and 98% (active) | growth inhibition ([2]; at 50.0 µM): 97.8% (active) and 97.7% (active) | growth inhibition [3, 8]: 44% (inactive) and 79% (active) | growth inhibition [3, 9]: 98% (active) | growth inhibition ([3]; at 50.0 µM): 97.7% (active) and 97% (active) | growth inhibition [4, 8]: 10% (inactive) and 27% (inactive) | growth inhibition [4, 9]: 94% (active) and 96% (active) | growth inhibition ([4]; at 50.0 µM): 98% (active) and 97.8% (active) | growth inhibition [7, 8]: 73% (active) and 90% (active) | growth inhibition [7, 9]: 98% (active) | growth inhibition ([7]; at 50.0 µM): 98.2% (active) and 98.9% (active) | growth inhibition [6, 8]: 70% (active) and 77% (active) | growth inhibition [6, 9]: 98% (active) | growth inhibition ([6]; at 50.0 µM): 98.2% (active) and 97.6% (active)

O=C1NS(=O)(=O)c2ccccc21
growth inhibition [1, 8]: -9% (inactive) | growth inhibition [1, 9]: -81% (inactive) | growth inhibition ([1]; at 50.0 µM): 23.3% (inactive) and 33% (inactive) | growth inhibition [2, 8]: -30% (inactive) | growth inhibition [2, 9]: -32% (inactive) | growth inhibition ([2]; at 50.0 µM): 13.6% (inactive) and -8.5% (inactive) | growth inhibition [3, 8]: -11% (inactive) | growth inhibition [3, 9]: -43% (inactive) | growth inhibition ([3]; at 50.0 µM): -12.1% (inactive) and 24.2% (inactive) | growth inhibition [4, 8]: -2% (inactive) | growth inhibition [4, 9]: -17% (inactive) | growth inhibition ([4]; at 50.0 µM): 47.5% (inactive) and 29.4% (inactive) | growth inhibition [6, 8]: -6% (inactive) | growth inhibition [6, 9]: -43% (inactive) | growth inhibition ([6]; at 50.0 µM): -19.4% (inactive) and 20.9% (inactive)

CNC(=O)OCCN1c2ccccc2Sc2ccccc21
growth inhibition [1, 8]: -22% (inactive) | growth inhibition [1, 9]: 93% (active) | growth inhibition ([1]; at 50.0 µM): 89.5% (active) | growth inhibition [2, 8]: -9% (inactive) | growth inhibition [2, 9]: 68% (inactive) | growth inhibition ([2]; at 50.0 µM): 92% (active) | growth inhibition [3, 8]: 8% (inactive) | growth inhibition [3, 9]: 91% (active) | growth inhibition ([3]; at 50.0 µM): 93.3% (active) | growth inhibition [4, 8]: -1% (inactive) | growth inhibition [4, 9]: 82% (active) | growth inhibition ([4]; at 50.0 µM): 90.3% (active) | growth inhibition [7, 8]: 0% (inactive) | growth inhibition [7, 9]: 95% (active) | growth inhibition ([7]; at 50.0 µM): 92% (active) | growth inhibition [6, 8]: -9% (inactive) | growth inhibition [6, 9]: 92% (active) | growth inhibition ([6]; at 50.0 µM): 91.5% (active)

CCCCCCC(C)CC(CCCCCC)NCCOC(=O)c1ccc([N+](=O)[O-])cc1 (stereo not given)
growth inhibition [1, 8]: 34% (inactive) and 18% (inactive) | growth inhibition [1, 9]: 98% (active) and 97% (active) | growth inhibition ([1]; at 50.0 µM): 98.8% (active) and 99.2% (active) | growth inhibition [2, 8]: 40% (inactive) and 22% (inactive) | growth inhibition [2, 9]: 99% (active) | growth inhibition ([2]; at 50.0 µM): 99.3% (active) and 99.5% (active) | growth inhibition [3, 8]: 80% (active) and 42% (inactive) | growth inhibition [3, 9]: 99% (active) | growth inhibition ([3]; at 50.0 µM): 99.2% (active) and 99.5% (active) | growth inhibition [4, 8]: 14% (inactive) and 2% (inactive) | growth inhibition [4, 9]: 98% (active) | growth inhibition ([4]; at 50.0 µM): 98.5% (active) and 99.1% (active) | growth inhibition [6, 8]: 72% (active) and 68% (inactive) | growth inhibition [6, 9]: 99% (active) and 98% (active) | growth inhibition ([6]; at 50.0 µM): 99% (active) and 99.5% (active)

COC1OCC(O)C(O)C1O (stereo not given)
growth inhibition ([1]; at 50.0 µM): -2.4% (inactive) [middle of 4 runs] | growth inhibition ([2]; at 50.0 µM): 8.15% (inactive) [middle of 4 runs] | growth inhibition ([3]; at 50.0 µM): 1.2% (inactive) [middle of 4 runs] | growth inhibition ([4]; at 50.0 µM): -8.1% (inactive) [middle of 4 runs] | growth inhibition ([7]; at 50.0 µM): -0.95% (inactive) [middle of 4 runs] | growth inhibition ([6]; at 50.0 µM): -7.4% (inactive) [middle of 4 runs]

CCOc1ccc2ccccc2c1C(Cc1ccc(Cl)cc1)NCCO (stereo not given)
growth inhibition [1, 8]: -1% (inactive) | growth inhibition [1, 9]: -1% (inactive) | growth inhibition ([1]; at 50.0 µM): 89.3% (active) | growth inhibition [3, 8]: -21% (inactive) | growth inhibition [3, 9]: 2% (inactive) | growth inhibition ([3]; at 50.0 µM): 94.3% (active) | growth inhibition [4, 8]: 1% (inactive) | growth inhibition [4, 9]: -7% (inactive) | growth inhibition ([4]; at 50.0 µM): 98.6% (active) | growth inhibition [7, 8]: -2% (inactive) | growth inhibition [7, 9]: -3% (inactive) | growth inhibition ([7]; at 50.0 µM): 94.7% (active) | growth inhibition [6, 8]: 1% (inactive) | growth inhibition [6, 9]: 22% (inactive) | growth inhibition ([6]; at 50.0 µM): 98.5% (active)
